From PubChem BioAssay (NCATS) come the findings set out here.

“And” between values parts separate entries of the source, which are not always exact repeats. Equal values may be shown once. Records with an inconclusive call do not appear. Values without a mark were called inactive. The source made the active and inactive calls. The call rests on the fitted dose curve; in most records, active means well fitted inhibition curve with a large enough effect; inconclusive means small, poorly fitted or top-dose-only effect; inactive means flat fitted curve, though single readings scatter. Where a SMILES comes first, the peptide text is derived from it. [ ]: non-standard residue; d: D form. pGlu = O=C1CC[C@@H](C(=O)O)N1; Thz = O=C(O)[C@@H]1CSCN1
On the % scale 0 is the no-effect control and ±100 the full control effect.

The subject of this assay is KB-3-1. Put plainly: Cytotoxic Profiling of Annotated Libraries Using Quantitative High-Throughput Screening (AID 1296008). Further: nearly all actives have a fitted effect of over 60% in size. Particulars: Five cell lines viability, CellTiter-Glo ATP luminescence, 48-72 h; max response: stronger effect = lower value. The source says:
Cell-based phenotypic screening is a commonly used approach to discover biological pathways, novel drug targets, chemical probes and high-quality hit-to-lead molecules. Many hits identified from high-throughput screening campaign are ruled out through a series of follow-up potency, selectivity/specificity, and cytotoxicity assays. Prioritization of molecules with little or no cytotoxicity for a more in-depth downstream evaluation influence the future direction of projects, so cytotoxicity profiling of the screening libraries at early stage is essential for increasing the likelihood of candidate success. […] For the annotated library, we also examined the primary targets and mechanistic pathways regularly associated with cell death. To our knowledge, this is the first study to use high-throughput screening to profile large libraries for cytotoxicity assessment in both normal and cancer cell lines. In summary, the results generated here constitutes a valuable resource for the scientific community and provides insight on identifying cytotoxic compounds with particular mechanisms of action, and prioritizing compounds with suitable cytotoxicity profile for further evaluation.
A pintool (Kalypsys) was used to transfer 23 nL of compound solution to the 1536-well assay plates. After 48 or 72 hr incubation at 37 degree Celsius, 5% CO2 and 95% humidity, 2.5 uL of CellTiter-Glo (Promega) was dispensed into each well using a dispenser (Aspect Automation, St. Paul, MN) with solenoid valves (Lee Valves, Westbrook CT). Plates were left at room temperature for 10 min before imaging the ATP-coupled luminescence using a ViewLux microplate imager (PerkinElmer, Waltham, MA).
On the technique in general: Cellular ATP, detected with luciferase, serves as a proxy for viable cell number.
For `O=C(CS)Nc1ccccc1`, the max response is -19%.

Regarding `CN1[C@@H]2CC[C@H]1CC(OC(=O)C(CO)c1ccccc1)C2` (stereo partly specified), the max response was -5.74% and -6.73% and 8.38%.

As for `O=C(Nc1ccc2[nH]ncc2c1)C1CCC1`, the max response was -1.12%.

For the compound `CC1(C)C[C@@H]1C(=O)N/C(=C\CCCCSC[C@H](N)C(=O)O)C(=O)O`, the max response is 4.27% and -2.38%.

As to `Nc1ccc(C(=O)O)c(O)c1`, the max response was -11.5%.

Regarding `CCCCC[C@H](O)/C=C/[C@@H]1[C@@H](C/C=C\CCCC(=O)O)[C@@H](O)C[C@H]1O`, the max response was 4.45% and 3.57%.

For `CCCCCCCCCCCCCCCCCC(=O)O`, the max response was -8.88%.

Take `C=CCN1C(=O)C(CC(C)C)NC1=S` (stereo unspecified): the max response was 11.7% and 6.26%.

Turning to `CC(C(=O)O)c1ccc(C(=O)c2ccccc2)s1` (stereo unspecified), the max response is 0.65%.

For `c1ccc(CCNc2nc(-c3ccccc3)cs2)cc1`, the max response was -17.2%.

Take `CN(C)CCn1nnnc1SCC1=C(C(=O)O)N2C(=O)[C@@H](NC(=O)Cc3csc(N)n3)[C@H]2SC1`: the max response is -1.99%.

Turning to `N=c1ccn2c(n1)O[C@H]1[C@H](O)[C@@H](CO)O[C@H]12`, the max response was 33.6%.

As to `CCOc1ccc2nc(S(N)(=O)=O)sc2c1`, the max response is 8.76%.

As for `O=C1CC[C@@H](C(=O)N2CSC[C@H]2C(=O)O)N1` ([pGlu]-[Thz]-OH), the max response is -5.47% and the compound was classed as inactive.

As for `CS(=O)(=O)c1ccc(-n2nc(C(F)(F)F)cc2-c2ccc(F)cc2)cc1`, the max response was -2.3%.

Regarding `Cc1c(Nc2ncccc2C(=O)O)cccc1C(F)(F)F`, the max response was -9.8%.

In the case of `CC1(C)S[C@@H]2[C@H](NC(=O)[C@H](NC(=O)N3CCN(S(C)(=O)=O)C3=O)c3ccccc3)C(=O)N2[C@H]1C(=O)O`, the max response was 1.37% and the result was inactive.

With `COc1cc2c3cc1Oc1cc(ccc1O)C[C@@H]1c4c(cc(OC)c(O)c4Oc4ccc(cc4)C[C@@H]3N(C)CC2)CC[N+]1(C)C`, the max response is -2.77%.

With `CN(CCCOc1ccc(Cc2ccccc2)cc1)CCC(=O)O`, the max response is 7.31%.

With `CC(C(=O)O)c1ccc2c(c1)[nH]c1ccc(Cl)cc12` (stereo unspecified), the max response is 2.49% and 1.67%.

As to `COc1cc(/C=C/C(=O)N2CCN(CC(=O)N3CCCC3)CC2)cc(OC)c1OC`, the result was inactive and the max response is 5.58%.

`CN1CCN(c2cc3c(nn2)Oc2ccccc2N3C)CC1`: the max response was -19.4%.

As to `CCCC(=O)OC[C@@H](OC(=O)CCC)[C@@H](OC(=O)CCC)[C@H](Cn1c2nc(=O)[nH]c(=O)c-2nc2cc(C)c(C)cc21)OC(=O)CCC`, the max response is 23.7%.

As to `CCNc1nc2c(ncn2[C@H]2C[C@H](O)[C@@H](CO)O2)c(=O)[nH]1`, the compound was called inactive.

`COc1cc(CNC(=O)CCCC/C=C/C(C)C)ccc1O`: the max response is -0.699% and the call was inactive.

`C[C@H](O)[C@H](O)[C@H]1CNc2nc(N)[nH]c(=O)c2N1`: the max response was 14% and the result was inactive.

Consider `CN1[C@@H]2CC[C@H]1CC(OC(c1ccccc1)c1ccccc1)C2` (stereo partly specified), for which the result was inactive; the max response is -4.67% and 6.16% and -6.04%.

Regarding `CC(N)C(=O)OC(C)(C)Cc1ccc(Cl)cc1` (stereo unspecified), the max response is 3.19%.

On to `Cc1c(C(=O)O)c(O)cc2c1C(=O)c1c(O)c([C@@H]3O[C@H](CO)[C@@H](O)[C@H](O)[C@H]3O)c(O)c(O)c1C2=O`, for which the max response was -19.3%.

With `COc1cc(/C=C/C(=O)CC(=O)/C=C/c2ccc(O)c(OC)c2)ccc1O`, the max response is 44.3%.

Turning to `CCOC(=O)c1ccccc1O`, the max response was -11.3% and -16.2%.

Regarding `CN1[C@@H](CC(=O)c2ccccc2)CCC[C@H]1C[C@H](O)c1ccccc1`, the max response is -11.5%.

In the case of `CC(C)Cc1ccc([C@H](C)C(=O)O)cc1`, the max response was -10.1%.

Consider `CC1(C)[C@@H](O[C@H]2O[C@H](C(=O)O)[C@@H](O)[C@H](O)[C@H]2O[C@@H]2O[C@H](C(=O)O)[C@@H](O)[C@H](O)[C@H]2O)CC[C@]2(C)[C@H]3C(=O)C=C4[C@@H]5C[C@@](C)(C(=O)O)CC[C@]5(C)CC[C@@]4(C)[C@]3(C)CC[C@@H]12`, for which the max response was 5.21% and the outcome was inactive.
